# This excerpt belongs to a sample that is enriched for hits.
# CapD inh = blocks the Bacillus anthracis CapD enzyme; purified CapD enzyme, fluorescence intensity read-out; stronger effect = lower value; z-score (no concentration beside the values); 140,000 tested, 0.23% active; AID 492967; in the data active = z-score mostly below about -2.9, no sharp cut-off; inactive = mostly above about -1.9
# Numbers without * were called inactive; ! = a repeat was not active.
SMILES,CapD inh
Cc1ccccc1OCC(=O)N(Cc1ccco1)Cc1ccco1,-0.14
CCOC(=O)C1=CN(Cc2ccc(Cl)cc2)C=C(C(=O)OCC)C1c1ccc(OC)c(OC)c1,29
COc1cc(C2C3=C(Nc4c2c(=O)n(C)c(=O)n4C)c2ccccc2C3=O)ccc1O (stereo unspecified),0.76
CCOc1ccc(N2C(=O)/C(=C\c3cc(OC)c(OC)c(OC)c3)S(=O)(=O)C2c2cccc([N+](=O)[O-])c2)cc1 (stereo unspecified),-0.8
O=c1cc(O)c2sc3nc(-c4ccco4)cc(C(F)(F)F)c3c2[nH]1,-6.2*
Cc1n[nH]c(C)c1S(=O)(=O)N1CCC2(CC1)OCCO2,0.2
CCOC(=O)c1cc(C#N)c(Oc2ccc(Cl)cc2C)nc1-c1ccccc1,-0.13
CN(C)/N=C/c1ccc([N+](=O)[O-])o1,-4.4*
COc1ccc(OC)c(NC(=O)c2sc3ncnc(N4CCCCC4C)c3c2C)c1 (stereo unspecified),-1.6
N#C/C(=C\c1cccc(O)c1)C(=O)O,-1.1
COc1cccc(/C=C/C(=O)O)c1,16
COc1ccc(N2C(=O)/C(=C\c3ccc(Br)cc3)C(=O)NC2=S)cc1,-1.7
O=C(NN1S(=O)(=O)c2ccccc2S1(=O)=O)c1cccc(F)c1,-4.1*
O=c1[nH]c2c(s1)C(c1ccccc1)C1C3CCC(C3)C1S2 (stereo unspecified),-0.12
COc1ccc(NC(=O)CS(=O)(=O)c2ccc3c(c2)S(=O)(=O)N=CN3)cc1,-0.055
O=C1C(=O)N(c2cccc(C(F)(F)F)c2)C(c2ccc(Br)cc2)/C1=C(/O)c1ccccc1 (stereo unspecified),-0.4
COc1ccc(S(=O)(=O)NC2CCCc3ccccc32)cc1OC (stereo unspecified),-0.32
CCc1nc(CN2CCN(c3ccc(C(F)(F)F)cn3)CC2)c(C)[nH]1,-0.68
O=C(CSc1nc2ccsc2c(=O)n1Cc1ccccn1)c1ccccc1,1.4
COc1ccc(OC)c(/C=C2/SC(=S)N(CC(=O)O)C2=O)c1,-2.3
CCOC(=O)C1CCN(C(=O)C2c3ccccc3C(=O)N3CCc4ccccc4C23)CC1 (stereo unspecified),-0.41
O=C(c1ncc[nH]1)c1ccccc1C(=O)N1CCCC1,0.32
C[n+]1c(COc2ccccc2O)sc2ccccc21,-0.5
CCN1CCc2c(sc3c2C(=O)NC(c2ccc(COc4ccc(Cl)c(Cl)c4)o2)N3)C1 (stereo unspecified),1.8
COc1ccc(C(=O)ON2C(=O)CCC2=O)cc1,-1.1
SMILES,CapD inh
CNC(=O)CSc1cn(CC(=O)N2CCC(C)CC2)c2ccccc12,71
CN(C)/C=C/C=C1\CC/C(=C\C=C\N(C)C)C1=O,-7.3*
CCc1nc(CN2CCN(c3ccc(F)cc3)CC2)c(C)[nH]1,-1.8*
O=C1CC(=O)c2c1cccc2[N+](=O)[O-],-2.2
O=C(O)c1ccc(C(=O)O)c2c(-c3ccc4c(=O)n5c6ccccc6nc5c5ccc(C(=O)O)c3c45)ccc(C(=O)O)c12,-8.4*
O=C(O)CC(C(=O)O)N1C(=O)/C(=C/c2ccc(Cl)cc2)SC1=S (stereo unspecified),-1
CC(=O)Nc1ccc(NC(=O)c2ccccc2C(=O)O)cc1,-0.15
CCc1ccc(N2C(=O)c3sc4nnc(C)c(=O)n4c3C2=O)cc1,-2.1*
OCc1cc(-c2ccccc2)on1,-0.24
N=C(N)SCc1c(Cl)cccc1Cl,0.32
CN(C)CCOC(=O)c1ccc2[nH]c3c(c2c1)CSCC3,39
COC(=O)C(C)Nc1ccc(C)cc1 (stereo unspecified),1.4
Cc1cc(C)c(CCOC(=O)NNC(=O)c2cccc(C)c2O)c(C)c1,0.83
CCOC(=O)c1c(C)oc(C)c1S(=O)(=O)Nc1ccccc1,0.24
CN(C)/C=C(\c1ccc(Cl)cc1)S(=O)(=O)/C=C/c1ccc(Cl)cc1,-0.3
Cc1ccc(N=NN(C)C)cc1,-1
CCc1nc(C)ccc1OCC(N)=O,0.37
O=C1c2sc3nnc(-c4ccccc4)c(=O)n3c2C(=O)N1c1ccc(Br)cc1,0.3
CCc1ccc(NC(=O)CSc2nc3cc(C(=O)NCc4ccco4)ccc3c(=O)n2Cc2ccco2)cc1,2
Cc1oc(-c2ccccc2)cc1C(=O)/C=C/N(C)C,-0.065
O=c1[nH]c2ccccc2n1C1CCN(S(=O)(=O)c2ccc(F)cc2F)CC1,0.49
C=CCN1C=C/C(=C\C=C(/C#N)C(=O)Nc2ccccc2)c2ccccc21,0.095
Cc1cc2c(n1-c1ccc(C(=O)N3CCN(c4ccccc4)CC3)cc1)CCCCC2,-0.89
CCC(C(=O)O)N1C(=O)/C(=C/c2ccccc2)SC1=S (stereo unspecified),-2.1
C[C@@H](NC(=O)c1cccnc1)c1ccccc1,-0.55
SMILES,CapD inh
COC(=O)CNC(=O)c1ccccc1,0.05
Cc1ccccc1CSc1nc2c(sc(=S)n2-c2ccccc2C)c2nc3ccccc3n12,-0.43
Cc1cc(C(F)(F)F)c2c(n1)sc1c(O)cc(=O)[nH]c12,5.8
O=c1[nH]c(=S)c2c(n1N1CCOCC1)CCC2,-5*
N#CC1=C(N)OC(C2CC2)=C(C#N)C1c1cccs1 (stereo unspecified),2.5
N#Cc1ccc2c(c1)nc1c3ccc(C(=O)O)c4c(C(=O)O)ccc(c(=O)n21)c43,-1.1
CCN1C(=O)/C(=c2/s/c(=C3\Sc4ccccc4N3C)c(=O)n2CC)N(C)C1=S,-0.52
CC(=S)/C=C1\Sc2ccccc2N1C,-5.3*
Nc1cc(-c2n[nH]c(=S)o2)ccc1Cl,21
COc1ccc(N/N=C(/C#N)S(=O)(=O)c2nsc(C)c2C#N)cc1,-5.8*
COc1ccc(-n2c(=O)cc(N3CCCC3)[nH]c2=O)cc1,-1.4
CCN(CCN(C)C)C(=O)Cn1ncc2c1-c1ccccc1OC2,0.48
CC1CC1C(=O)OCC(=O)NC(c1ccccc1)c1ccccc1 (stereo unspecified),-0.33
COc1ccc(C(=O)Nn2c(SCC(=O)Nc3ccc(C)c(Cl)c3)nc3ccccc3c2=O)cc1,1.2
O=C1NC(=S)S/C1=C\C=C\c1ccccc1,-4*
COc1cc(C(=O)CBr)cc(OC)c1OC,-0.055
CC1C/C(=C/c2ccco2)C(C)N(C)C1 (stereo unspecified),-5.2*
Oc1c(Cl)cc(Cl)cc1CN1CCN(c2cccc(Cl)c2)CC1,-0.01
CSc1nc2c(=S)[nH]c(=S)[nH]c2s1,-5.5*
O=[N+]([O-])c1ccc(Cl)c(S(=O)(=O)Nc2cc(Cl)c3oc4c(c3c2)CCCC4)c1,0.11
NC(=O)c1ccccc1NC(=O)c1cccc(Br)c1,2.7
CC(C)(C)C1(C)OC(=O)C(=Cc2ccc(Br)o2)C(=O)O1 (stereo unspecified),-5.1*
CC(=O)c1ccc(OCc2ccc(Cl)c(Cl)c2)cc1,0.32
CC(C)(C)c1ccc(S(=O)(=O)N2CCCC(C(=O)O)C2)cc1 (stereo unspecified),-0.72
NC(=O)c1ccccc1NC(=O)Nc1ccccc1,3.7
O=C(c1cccs1)N1CCSC1=S,-4.8*
CN(C)/C=C/C=C1\CCCC1=O,-9*
CCN1C(=O)c2ccc(C(=O)Nc3ccc(C(=O)O)cc3)cc2C1=O,-0.21
CC1CCCN(C(=O)COC(=O)/C=C/c2ccccc2Cl)C1 (stereo unspecified),-0.53
CC1=NN(c2cc(S(=O)(=O)O)c3cccc(S(=O)(=O)O)c3c2)C(=O)C1,-5.7*

# High-throughput results as filed in PubChem BioAssay.
